PubChem BioAssay (NCI)
Compounds without any hit were thinned out: in the full panel of roughly 83,000, 20% have a hit.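 For each line, cells grew in 96-well plates with the test compound present at a single concentration for 48 hours.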 Unmarked numbers belong to inactive results. The source made the active and inactive calls. How the source made its calls: active means growth percent below 10; inactive means the rest.

What follows are compounds tested on IGROV1 ovarian (assay: NCI-60 one-dose screen, 48 h (100 = growth as untreated, 0 = no growth, -100 = all killed)). Details: 10 µM unless noted.

Compound | growth
COc1ccc(O)c(-c2cc(-c3ccccc3)c(C#N)c(=O)[nH]2)c1 | 98.8%
CN(C)c1ccc(/C=C2\C=C(c3ccccc3)N(CCc3ccccc3)C2=O)cc1 | 70.2%
O=c1oc2ccc(Cl)cc2cc1-c1cs/c(=N/N=C\c2ccc(Cl)cc2)n1/N=C/c1ccc(Cl)cc1 | 108%
O=C1c2ccccc2C2(c3ccc(O)cc3)c3ccccc3Oc3cccc1c32 (centres undefined) | 59.9%
c1ccc([P+](CCCc2n(Cc3ccc4ccccc4c3)c3ccccc3[n+]2Cc2ccc3ccccc3c2)(c2ccccc2)c2ccccc2)cc1 | 20.8%
C/C(Cc1ccc(Cl)cc1)=C(/c1ccc(Cl)cc1)c1ccc(OCCN(C)C)cc1 | 56.4%
COc1cc2c(cc1OC)-c1ccc3cc4c(cc3c1N(CCCN1CCCCC1)C2)OCO4 | 33.7%
COc1ccc(C(=O)/C=C/c2cc3c(c(OC)c2)OCC(=O)N3)cc1 | 80%
Cn1nnnc1-c1ccc(N)cc1 | 99.2%
CCCCNCC(=O)Nc1ccc(C(=O)OCC)cc1 | 105%
CCCCCOC(=O)c1ccc(NC(=O)CNCC(C)C)cc1 | 93.4%
Cc1nc(Nc2cccc(NC(=O)Nc3ccc(Cl)cc3)c2)c2ccccc2n1 | 102%
C=C(Cl)COC(=O)C(C)(C)O | 109%
CCNCCNc1cc(-c2ccc(Cl)cc2)c(C#N)c2nc3ccccc3n12 | 22.4%
O=C1NCC(=O)N(Cc2ccco2)[C@H]1Cc1ccccc1 | 109%
Cc1ccc(NC(=O)C(Cl)Cl)cc1 | 95.4%
CCOc1cccnc1/C=N/NC(N)=S | -7.7% (active)
O=C(c1ccccc1)c1ccc(Cl)c([N+](=O)[O-])c1 | 43.6%
CCN(CC)CC(=O)Nc1cccc(C(=O)OC(C)C)c1 | 104%
CCOC(=O)C(O)C(O)(c1ccccc1)c1ccccc1 (centres undefined) | 100%

Compound | growth
C[C@@H]1C(=O)N(C[C@@H](Cc2ccccc2)NC(=O)OCc2ccccc2)[C@]1(Cc1ccccc1)C(=O)OCc1ccccc1 | 57.4%
CC1(C)N=C(N)N=C(N)N1c1cccc(CN)c1 | 88.8%
CC(c1ccc(-n2cccn2)cc1)c1cnc(N2CCc3ccc(C(N)=O)cc3C2)s1 (centres undefined) | 79.8%
COc1ccc(OC)c(Nc2nc3nonc3nc2Nc2cccc(Br)c2)c1 | 46.1%
N#Cc1c(N)nc2c(nnn2-c2cccc(Br)c2)c1N | 93.5%
[2H]c1nc(Nc2ncc(F)c(-c3cc(F)c4nc(C)n(C(C)C)c4c3)n2)c([2H])c([2H])c1CN1CCN(C([2H])([2H])C([2H])([2H])[2H])CC1 | 47.3%
Cc1c(C(=O)O)nnn1-c1nccs1 | 104%
CCNCCNc1cc(-c2ccc(C(=O)OC)cc2)c(C#N)c2nc3ccccc3n12 | 53.5%
CO[C@H]1/C=C/O[C@@]2(C)Oc3c(C)c(O)c4c(c3C2=O)C(=O)C(/C=N/N(c2ccccc2)c2ccccc2)=C(NC(=O)/C(C)=C\C=C\[C@H](C)[C@H](O)[C@@H](C)[C@@H](O)[C@@H](C)[C@H](OC(C)=O)[C@@H]1C)C4=O | -16.3% (active)
O[C@H]1CO[C@H]2[C@@H]1OC[C@@H]2Oc1ccc(Nc2nc(Nc3ccc(F)c(Cl)c3)ncc2F)cc1Cl | 102%
CCNCCNc1cc(-c2cccc(C(F)(F)F)c2)c(C#N)c2nc3ccccc3n12 | -74.2% (active)
CN(C)CCN1C(=O)c2cccc3c(-c4ccc(-c5nc6c7ccccc7c7ccccc7c6[nH]5)cc4)ccc(c23)C1=O | 96.3%
CCOC(=O)c1c(C)nc2c(c1N)/C(=C/c1ccc(OC)cc1)C(=O)N2Cc1ccc(F)cc1 | -9.78% (active)
CSc1ccc(Cl)c(C(=O)Nc2sccc2C(N)=O)c1 | 105%
CN1C[C@@H](c2ccc(Cl)cc2)[C@]2(NC(=S)N(c3ccc(F)c(Cl)c3)C2=O)[C@@]12C(=O)NC1C=CC(Cl)=C[C@H]12 (some centres undefined) | 41.9%
O=C(Nc1ccccc1)c1sc(-c2cccc(C(F)(F)F)c2)cc1O | 66.5%
NS(=O)(=O)c1cn(-c2ncnc3nc[nH]c23)ccc1=O | 97.2%
Nc1c(C(=O)c2ccccc2)nnc2ncnn12 | 106%
CCCCCCCSc1ccc(C(=O)O)cc1 | 101%
